Results taken from PubChem BioAssay.
The source made the active and inactive calls.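 Rule for the calls, unless noted: active = visual image review flags a hit and inhibition of aggregation exceeds 20%; inconclusive = visual hit but inhibition at or below 20%; inactive = no hit on visual image review.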

Columns and labels:
[1] = inhibitors of TNFa-induced NFkB p65 translocation, primary screen, imaging, HUVEC, MLSMR starter and 10KST1 sets (AID 438;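 active = inhibition above 20% together with a positive visual image hit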;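 note: compound added about 3h40 before a 20 min TNFalpha stimulation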;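 for inhibition: signal is the nuclear over cytoplasmic p65 intensity ratio per well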); conditions: HUVEC TNFa-induced p65 nuclear translocation; cell count: measured here: nuclei count (cytotoxicity indicator), at 2.08 µM; inhibition: at 2 µM, stronger effect = higher value, 0% TNFa-plus-vehicle, 100% no-TNFa wells
[2] = reduction of polyQ htt aggregates in cells – imaging, exon1htt(103Q)mCFP cells, high-content imaging, primary screen (AID 483); conditions: exon1htt(103Q)mCFP cell line, aggregate imaging, at 2 µM; inhibition of aggregation: stronger effect = higher value; nuclei count: measured here: cell count, toxicity;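 note: compound exposure lasted 3 days before fixation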;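 for nuclei count: percent of the per-plate median nuclei count of sample wells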
[3] = endothelial E-selectin expression blockers – imaging, HUVEC, immunofluorescence, MLSMR starter and 10KST1 sets, primary screen (AID 487;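 active = visually confirmed hit in the image check and inhibition above 20%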;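 for inhibition: signal is fraction of cell area covered by stained E-selectin grains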;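 for nuclei count: 100% = median nuclei count of all wells on the same plate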); conditions: HUVEC TNFalpha-induced E-selectin immunofluorescence imaging, at 2 µM; inhibition: stronger effect = higher value; nuclei count: measured here: cell number, toxicity
[4] = biological target: Voltage-gated potassium channel subunit beta-2 (Rattus norvegicus) (UniProt P62483); assay: inhibitors of rat Kvbeta2 reductase activity – biochemical, NADPH fluorescence, primary screen (AID 622;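 active = fluorescence slope higher than the sample average by over 3 SD, cut at about -0.22 in these data, passing the limit was not always enough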;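 note: slope of raw intensity against log time taken from 70 to 1610 s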); conditions: recombinant KvBeta, 4-cyanobenzaldehyde reduction, at 10 µM, stronger effect = higher value
Voltage-gated potassium channel subunit beta-2 (Rattus norvegicus), sequence (P62483 whole entry, looked up): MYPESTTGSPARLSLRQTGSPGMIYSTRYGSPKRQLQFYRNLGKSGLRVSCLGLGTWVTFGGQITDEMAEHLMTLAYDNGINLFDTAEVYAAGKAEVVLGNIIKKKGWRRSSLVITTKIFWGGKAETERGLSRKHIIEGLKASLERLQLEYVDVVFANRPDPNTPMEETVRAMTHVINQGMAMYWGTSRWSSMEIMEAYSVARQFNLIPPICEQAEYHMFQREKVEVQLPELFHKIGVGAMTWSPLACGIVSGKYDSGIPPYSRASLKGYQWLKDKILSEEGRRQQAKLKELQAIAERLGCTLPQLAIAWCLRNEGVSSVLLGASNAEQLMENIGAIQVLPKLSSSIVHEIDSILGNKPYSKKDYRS

[5] = biological target: Voltage-gated potassium channel subunit beta-2 (Rattus norvegicus) (UniProt P62483); assay: enhancers of rat Kvbeta2 NADPH turnover – biochemical, NADPH fluorescence, primary screen (AID 623;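 active = NADPH fluorescence slope more negative than the mean of all samples by about 3 SD, 99.7% confidence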;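 note: fluorescence intensity change per second fitted from 20 to 320 s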); conditions: Recombinant KvBeta, NADPH fluorescence decrease slope, 10 min; at 10 µM; stronger effect = lower value
[6] = biological target: Alpha-2C adrenergic receptor (Homo sapiens) (UniProt P18825); assay: compounds altering alpha2C-coupled GIRK flux – cell-based, HEK293 alpha2C/GIRK1/2, thallium flux, primary screen (AID 624;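 active = fluorescence slope after compound addition differing from the mean of all screened samples at 99.7% confidence, in either direction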;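 note: slope of fluorescence ratio to pre-addition baseline per second over 15 to 24 s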); conditions: thallium flux BTC fluorescence, at 10 µM, actives lie on both sides
Alpha-2C adrenergic receptor (Homo sapiens), sequence (P18825 whole entry, looked up): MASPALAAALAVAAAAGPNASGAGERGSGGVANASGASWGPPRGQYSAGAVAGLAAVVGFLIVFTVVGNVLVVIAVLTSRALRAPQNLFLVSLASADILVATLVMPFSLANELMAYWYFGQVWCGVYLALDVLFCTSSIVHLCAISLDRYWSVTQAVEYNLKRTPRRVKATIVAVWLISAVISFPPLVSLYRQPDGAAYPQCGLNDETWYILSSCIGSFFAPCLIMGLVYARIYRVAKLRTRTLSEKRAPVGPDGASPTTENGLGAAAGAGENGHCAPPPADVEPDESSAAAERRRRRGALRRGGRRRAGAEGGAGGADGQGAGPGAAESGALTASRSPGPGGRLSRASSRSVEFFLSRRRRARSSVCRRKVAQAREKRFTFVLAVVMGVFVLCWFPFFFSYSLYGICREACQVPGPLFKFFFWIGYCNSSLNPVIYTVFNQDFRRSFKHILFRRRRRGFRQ

[7] = blockers of RIG-like receptor reporter activation – cell-based, Sendai virus stimulus, luciferase, 10K MLSCN set, TLR/RLR signaling modifier project, primary screen (AID 602276;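 active = inhibition at or above 50% at 10 µM; inactive = inhibition below 50%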;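 note: firefly luciferase from ISG56 promoter only with Renilla not read in this screen; 0% = Sendai virus plus DMSO and 100% = medium plus DMSO without virus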); conditions: HEK293 RL24 IRF3 luciferase reporter, at 10 µM, stronger effect = higher value
[8] = TLR3 IRF3 reporter activation blockers – cell-based, poly I:C stimulus, luciferase, 10K MLSCN set, primary screen (AID 602277;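 active = inhibition of the reporter signal at or above 50%; inactive = inhibition below 50%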); conditions: HEK293-TLR3 RL24 IRF3 luciferase reporter, at 10 µM, stronger effect = higher value

SMILES | cell count [1] | inhibition [1] | inhibition of aggregation [2] | nuclei count [2] [%] | inhibition [3] | nuclei count [3] [%] | fluorescence slope [4] | NADPH fluorescence slope [5] | slope [6] | inhibition [7] | inhibition [8]
COc1ccc(-n2c(=O)cc(N3CCN(Cc4ccccc4)CC3)[nH]c2=O)cc1 | 672 | -2.4% (inactive) | -0.4% (inactive) | 119 | 26.6% (inactive) | 108 | -0.621 (inactive) | 1.9e-05 (inactive) | 0.00623 (inactive) | 12.1% (inactive) | 18.9% (inactive)
O=C(c1ccc(Br)cc1)N1CCN(S(=O)(=O)c2ccccc2)CC1 | 556 | -5.1% (inactive) | 3.3% (inactive) | 66.6 | -43.3% (inactive) | 106 | -0.588 (inactive) | -9.2e-07 (inactive) | 0.00631 (inactive) | -3.58% (inactive) | 20% (inactive)
CS(=O)(=O)N(CC(=O)Nc1ccc2c(c1)OCCO2)Cc1ccccc1 | 348 | -4.7% (inactive) | -2.9% (inactive) | 107 | 9.6% (inactive) | 105 | -0.413 (inactive) | 3.7e-05 (inactive) | 0.00583 (inactive) | 8.2% (inactive) | 17.2% (inactive)
O=C(CCn1c(=O)sc2ccccc21)NCc1ccc2c(c1)OCO2 | 294 | -11.1% (inactive) | 15.6% (inactive) | 92.7 | -28.3% (inactive) | 115 | -0.353 (inactive) | -5.2e-05 (inactive) | 0.00437 (inactive) | -17% (inactive) | -12.6% (inactive)
Clc1ccc(OCCCn2cncn2)cc1Cl | 432 | 3.4% (inactive) | 21.2% (inactive) | 99.2 | 7.8% (inactive) | 94.7 | -0.523 (inactive) | 5.3e-06 (inactive) | 0.00702 (inactive) | 10.6% (inactive) | -19.6% (inactive)
O=C(c1ccc(CNc2c(N3CCCC3)c(=O)c2=O)cc1)N1CCc2ccccc2C1 | 535 | 2.3% (inactive) | -13.5% (inactive) | 100 | -18.6% (inactive) | 108 | -0.614 (inactive) | 2.4e-05 (inactive) | 0.00541 (inactive) | -7.92% (inactive) | 4.25% (inactive)
O=S1(=O)C=C(Sc2nnc(-c3ccccc3)o2)c2ccccc21 | 237 | 7.4% (inactive) | 0.8% (inactive) | 93.4 | -55.3% (inactive) | 109 | -0.479 (inactive) | -5.2e-05 (inactive) | 0.00503 (inactive) | 12.3% (inactive) | 66.1% (active)
Cc1noc(/C=C/N(C)C)c1S(=O)(=O)N1CCCC(C(=O)NC2CCCCC2)C1 (stereo unspecified) | 625 | 11.7% (inactive) | 7.9% (inactive) | 93.6 | 34.5% (inactive) | 62.5 | -0.566 (inactive) | 1.6e-05 (inactive) | 0.0069 (inactive) | 16.1% (inactive) | 14.8% (inactive)
CC(C)[C@H](NC(=O)NCc1ccc(Cl)cc1)C(=O)O | 190 | -16.4% (inactive) | 20.4% (inactive) | 70.5 | 11.6% (inactive) | 87.2 | -0.604 (inactive) | -3.7e-05 (inactive) | 0.00337 (inactive) | 13% (inactive) | 19.3% (inactive)
CCn1c(SCc2nc(-c3cccs3)no2)nnc1-c1c[nH]c2ccccc12 | 296 | 3.4% (inactive) | 1.2% (inactive) | 82.9 | -1.6% (inactive) | 102 | -0.34 (inactive) | 1.2e-05 (inactive) | 0.0036 (inactive) | 10.2% (inactive) | 13.6% (inactive)
COc1ccc(N(C(=O)c2ccco2)S(=O)(=O)c2cc(OC)ccc2OC)cc1 | 568 | 4.3% (inactive) | 7.3% (inactive) | 97.7 | 25.3% (inactive) | 93.2 | -0.343 (inactive) | 9.2e-06 (inactive) | 0.00421 (inactive) | 8.61% (inactive) | 20.5% (inactive)
CCN(CC)S(=O)(=O)c1ccc(C(=O)N2CCN=C2SCc2cccnc2)cc1 | 213 | -3.9% (inactive) | -5.6% (inactive) | 99.7 | -32.1% (inactive) | 122 | -0.587 (inactive) | -1.9e-05 (inactive) | 0.0061 (inactive) | -1.95% (inactive) | 9.81% (inactive)
O=C(NC1CCCCCC1)C1CCCN(S(=O)(=O)c2cccs2)C1 (stereo unspecified) | 714 | -6.2% (inactive) | -1% (inactive) | 109 | -27.6% (inactive) | 108 | -0.428 (inactive) | -6.4e-05 (inactive) | 0.00338 (inactive) | -10.9% (inactive) | 2.4% (inactive)
Cc1cc(C)nc(N2CCC(C(=O)Nc3ccc4c(c3)CCC4)CC2)n1 | 338 | 6.3% (inactive) | 17.6% (inactive) | 92 | -103% (inactive) | 120 | -0.405 (inactive) | -6.3e-05 (inactive) | 0.00372 (inactive) | 5.67% (inactive) | 24.8% (inactive)
CC(=O)Nc1ccc(S(=O)(=O)N2CCN(c3cc(C)nc4ccccc34)CC2)cc1 | 730 | -9.1% (inactive) | 35.3% (inactive) | 123 | -87.3% (inactive) | 120 | -0.31 (inactive) | -7.9e-05 (inactive) | 0.00466 (inactive) | 5.87% (inactive) | 13.2% (inactive)
Cc1ccc(-c2nnc(SC(C)C#N)n2N)cc1 (stereo unspecified) | 516 | -3.8% (inactive) | -0.7% (inactive) | 95.1 | -93.5% (inactive) | 137 | -0.587 (inactive) | -3.8e-05 (inactive) | 0.00692 (inactive) | 10.4% (inactive) | 19% (inactive)
CCOc1ccc(Cn2nnc(C(=O)Nc3ccc(OC)cc3OC)c2N)cc1 | 720 | -6.1% (inactive) | 7.2% (inactive) | 108 | -9.7% (inactive) | 106 | -0.49 (inactive) | -3.6e-05 (inactive) | 0.00559 (inactive) | -5.26% (inactive) | -8.45% (inactive)
CCOC(=O)c1ccc(NS(=O)C23CC4CC(CC(C4)C2)C3)cc1 (stereo unspecified) | 406 | -1.1% (inactive) | -7.1% (inactive) | 111 | -53.8% (inactive) | 134 | -0.458 (inactive) | -9e-06 (inactive) | 0.00476 (inactive) | -1.97% (inactive) | 6.33% (inactive)
CCC(OC(=O)c1cccs1)C(=O)NCc1ccco1 (stereo unspecified) | 404 | 5.2% (inactive) | 10.4% (inactive) | 90.1 | -72.5% (inactive) | 118 | -0.44 (inactive) | -0.000112 (inactive) | 0.00455 (inactive) | 16.1% (inactive) | 25% (inactive)
O=C(c1ccc(=O)[nH]c1)N(Cc1ccco1)C1(C(=O)NC2CCCC2)CCCCC1 | 296 | -7.1% (inactive) | 42.7% (active) | 85.1 | -73.8% (inactive) | 104 | -0.529 (inactive) | -8.3e-05 (inactive) | 0.00538 (inactive) | -75.5% (inactive) | 96.9% (active)
COc1ccc(C)cc1NC(=O)c1nnn(Cc2cccc(F)c2)c1N | 610 | -0.2% (inactive) | 6.4% (inactive) | 100 | -31.3% (inactive) | 127 | -0.513 (inactive) | -2.7e-05 (inactive) | 0.00668 (inactive) | 40.9% (inactive) | 1.2% (inactive)
Nc1[nH]nc2nc(N3CCCC3)nc(-c3ccccc3)c12 | 341 | -9.5% (inactive) | 20.6% (inactive) | 60.5 | -53% (inactive) | 117 | -0.477 (inactive) | -3.4e-05 (inactive) | 0.00548 (inactive) | 11.8% (inactive) | 18.8% (inactive)
Cc1ccc(S(=O)(=O)NCCNC(=O)C2CCCNC2=O)cc1 (stereo unspecified) | 440 | -0.4% (inactive) | -9.8% (inactive) | 97.5 | -14.7% (inactive) | 121 | -0.584 (inactive) | -7e-05 (inactive) | 0.00341 (inactive) | 16.4% (inactive) | 12.2% (inactive)
CCn1c(-c2cc(Br)ccc2O)n[nH]c1=S | 623 | -3.8% (inactive) | -0.9% (inactive) | 112 | -27.4% (inactive) | 83.3 | -0.59 (inactive) | -3.5e-05 (inactive) | 0.00762 (inactive) | 8.59% (inactive) | 9.74% (inactive)
CCOc1cc(NC(=O)c2ccccn2)c(OCC)cc1NC(=O)CC(C)C | 609 | -11.5% (inactive) | -0.3% (inactive) | 115 | -76.1% (inactive) | 119 | -0.615 (inactive) | 4.7e-06 (inactive) | 0.00499 (inactive) | -9.2% (inactive) | -24.5% (inactive)
Cc1[nH]n(C(N)=S)c(=O)c1C(c1ccccc1)C(C#N)C#N (stereo unspecified) | 694 | 9.6% (inactive) | -2.9% (inactive) | 107 | 32.6% (inactive) | 99.1 | -0.38 (inactive) | 5.1e-06 (inactive) | 0.00522 (inactive) | -11.3% (inactive) | -18% (inactive)
